Compound activity (PubChem BioAssay)
Most compounds without a hit are left out; they make up all but 3.1% or so of the library.
EWS-Fli inh: inhibitors of EWS/Fli oncoprotein transcriptional activity; 350,000 compounds, 0.67% hits; A673 NR0B1-luciferase reporter, viability-normalised; inhibition, % at 12.6 µM;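 active = mean inhibition of at least 50% after viability correction, with every replicate also passing that limit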;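 note: firefly luciferase signal divided by Alamar Blue viability fluorescence both relative to DMSO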
HIV Env fusion: inhibitors of HIV Env-mediated cell fusion. inhibition, % at 12.3 µM. HeLa-JRFL Env/CEM21 cell fusion, luciferase. 360,000 compounds, 1.1% hits;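 active = mean replicate inhibition score of at least 50 and every replicate individually at or above 50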
Statin myotox sup: suppressors of simvastatin-induced myotoxicity in C2C12 myotubes. rescue of ATP level, % at 7.49 µM. ATP luminescence, 48 h; scaled: DMSO 0, geranylgeraniol control 100. 330,000 compounds, 0.78% hits;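 active = mean ATP rescue above about 67%, or every replicate alone reaching that limit, limit read from the data, passing the limit was not always enough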;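 note: myotubes were challenged with 10 µM simvastatin during compound exposure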
PAX8 inh HTS: inhibitors of PAX8 transcriptional activity in RMG-I cells; inhibition, % at 12.6 µM; 360,000 compounds, 1.2% hits; RMG-I TPO-luciferase reporter, SteadyGlo, 24 h;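 active = mean replicate inhibition at least 60% with every replicate also reaching 60%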;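 note: luciferase light reporting Pax8 driven TPO promoter activity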
miR122 inh: inhibitors of miR-122 in Huh7 cells; Huh7 miR-122 Renilla luciferase sensor, 48 h; neutral wells = 0, positive control = 100; activation (reporter increase), % at 12.5 µM; 340,000 compounds, 0.3% hits; AID 602342;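 active = mean replicate activation score at least 90 and every replicate individually at or above 90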;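 note: higher luciferase means less miR-122 activity so hits act as miR-122 inhibitors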
GSIS activator: GLuc luminescence reporter in INS-1E cells, primary screen for activators of glucose-dependent secretion of insulin; INS-1E GLuc reporter insulin secretion, 2-3 h; activation, % at 16.6 µM; 370,000 compounds, 0.61% hits; AID 743287;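 active = lowest replicate activation of at least 40%, so every replicate reaches that level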
Numbers stand for hits; n = inactive; x = no result given; [ ] = dose if it differs, or a comment.

SMILES | EWS-Fli inh | HIV Env fusion | Statin myotox sup | PAX8 inh HTS | miR122 inh | GSIS activator
CCCCn1c(SCC(=O)Nc2cc(C)[nH]n2)nc2ccsc2c1=O | x | n | n | x | n | n
CCN(CC)CCNCc1cc(Br)ccc1OCC(=O)NCc1ccccc1 | n | n | x | n | x | n
CO[C@@H]1CN(C)C(=O)c2ccc(NC(=O)C3CCCCC3)cc2OC[C@@H](C)N(C(=O)Nc2ccc(C(F)(F)F)cc2)C[C@H]1C | n | x | n | n | x | n
O=c1cc(Cl)[nH]c(=O)n1Cc1ccccc1 | n | n | n | n | n | 48
COc1ccc2cc(CNCCOCCOCCNCc3ccc4cc(OC)ccc4c3)ccc2c1 | 56 | n | x | 117 | x | n
O=c1[nH]c(Sc2ccc([N+](=O)[O-])cc2[N+](=O)[O-])nc2ccccc12 | n | n | x | n | x | n
CCCCCCCCN1C(=O)[C@H](CC(=O)NCc2cccc3ccccc23)C[C@@]2(C(=O)OC)CC(C)(C)CC=C12 | n | 58 | x | n | x | n
C[C@@H]1CN([C@@H](C)CO)C(=O)c2cc(NC(=O)NC3CCCCC3)ccc2O[C@H]1CN(C)C(=O)Nc1ccccc1 | n | n | n | n | n | n
C[C@H]1CN([C@@H](C)CO)C(=O)c2cc(-c3cccnc3)cnc2O[C@H]1CN(C)C(=O)c1cccc(F)c1 | n | n | n | x | n | n
O=C(c1cccc(-c2cncc3nccn23)c1)N1CCOCC1 | n | n | n | n | n | n
O=C(CSc1nc2ccccc2n1CCc1ccccc1)NC1CC1 | n | n | x | n | x | n
CCOc1ccccc1NC(=O)c1nc(S(=O)(=O)Cc2cccc(C)c2)ncc1Cl | 58 | n | n | 132 | n | n
CC(C)COc1cc(=O)[nH]c(SCC(C)C)n1 | x | n | 148 | n | n | x
CC(C)C#Cc1ccc2c(c1)O[C@@H](CN(C)S(=O)(=O)c1cn(C)cn1)[C@H](C)CN([C@@H](C)CO)S2(=O)=O | n | x | n | n | n | n
CC1CCC(NC(=O)Nc2cccs2)CC1 (configuration not stated) | x | n | x | n | n | x
Cc1ccc(NC(=O)CN2C(=O)N/C(=C/c3ccc(C)s3)C2=O)cc1 | x | n | n | n | n | 99
O=C1N(c2ccccc2)C[C@@H]2C[C@@H](c3cccs3)N3CCC[C@@]123 | n | n | n | 75 | n | n
Cc1cc(C(=O)Nc2ccc3c(c2)C(=O)N(C)[C@@H]2CC[C@H](CC(=O)N[C@H](C)c4ccccc4)O[C@@H]2CO3)no1 | n | n | n | n | n | n
O=C(C[C@H]1C[C@@H]2c3cc(NC(=O)Nc4ccccc4F)ccc3O[C@@H]2[C@@H](CO)O1)NCC(F)(F)F | n | n | n | n | n | n
Cc1ccccc1S(=O)(=O)N(C)C[C@@H]1OCc2ccccc2-c2c(n(C)c3ccccc23)C(=O)N([C@H](C)CO)C[C@@H]1C | n | 73.9 | n | n | n | n
CCOC(=O)N(C)c1ccc(C(O)(C(F)(F)F)C(F)(F)F)cc1 | x | x | 71 | x | n | x
C[C@@H]1CN([C@H](C)CO)C(=O)c2cc(NC(=O)Nc3cccc4ccccc34)ccc2O[C@@H](C)CCCCO[C@@H]1CN(C)C(=O)c1ccccc1 | n | n | x | x | n | n
COc1cc(OC)c2c(-c3cccc(-c4ccc(OC)c(OC)c4)c3)cc(=O)oc2c1 | 53 | n | n | n | n | n
COc1ccc(C)cc1S(=O)(=O)NC1CCCC1 | x | x | n | x | 170 | x
